PubChem BioAssay (NCATS)
Results filed as inconclusive are left out. Activity calls are given as the source filed them. Unless noted, calls come from the whole dose curve; as a rule, active = well fitted curve in the direction sought with a large enough effect; inconclusive = small, poorly fitted or top-dose-only effect, or another doubt; inactive = no such curve, though single readings can be large; an effect the other way counts as inactive or inconclusive.

Columns and labels:
[1] = Primary qHTS for inhibitors of nuclear receptor binding SET domain protein 2 (NSD2) in an isogenic RCH-ACV NSD2 p.E1099K mutant (9B) (AID 1645876); note: nearly all actives have a fitted effect of over 70% in size
[2] = Primary qHTS for inhibitors of nuclear receptor binding SET domain protein 2 (NSD2) in an RCH-ACV wild type WT cells (2C) (AID 1645877); note: nearly all actives have a fitted effect of over 70% in size
[3] = target: Glutathione peroxidase 1 (Homo sapiens) (UniProt P07203); assay: Primary qHTS Assay for Inhibitors of Recombinant Selenoprotein Glutathione Peroxidase 1 (GPX1) (AID 1845191); note: nearly all actives have a fitted effect of over 65% in size
Procedure, shortened: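 GR-coupled readout: NADPH consumption tracked by fluorescence, ex 340/em 450 nm, at t=0 and after 15 min at RT. Final mix 10 nM GPX1, 1 mM GSH, 0.5 mM CHP, 0.5 mM NADPH, 100 nM GR, 0.01% BSA, following 30 min enzyme–compound preincubation.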

[4] = target: Phospholipid hydroperoxide glutathione peroxidase GPX4 (Homo sapiens) (UniProt P36969); assay: Primary qHTS Assay for Inhibitors of Recombinant Selenoprotein Glutathione Peroxidase 4 (GPX4) (AID 1845192); note: nearly all actives have a fitted effect of over 65% in size
Procedure, shortened: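 Steps: GPX4 plus compound, 30 min RT; add GR/GSH/NADPH master mix; start with cumene hydroperoxide; read 340/450 nm fluorescence at 0 and 15 min. Finals were 200 nM GPX4, 1 mM GSH, 0.5 mM CHP, 0.5 mM NADPH, 100 nM GR.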

[5] = qHTS drug screen for cell cycle checkpoint inhibitors in PARPi-resistant BRCA-mutant ovarian cancer cell lines. (AID 1963452; calls by dose curve); settings: PEO1/OlaR viability, CellTiter-Glo luminescence, 96 h; for Z-AUC: stronger effect = lower value
Procedure, shortened: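 PEO1, PEO4 and PEO1/OlaR ovarian cancer cells, 600 per well, exposed 96 h at 37C to a dilution series. Viability read by CellTiter-Glo luminescence, normalized to DMSO and empty wells; activity summarized as Z-AUC.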

[6] = measured here: PEO1 parental Z-AUC
Potency is the fitted concentration of half-maximal effect.

Sequence of Phospholipid hydroperoxide glutathione peroxidase GPX4 (Homo sapiens) (P36969 whole entry, looked up): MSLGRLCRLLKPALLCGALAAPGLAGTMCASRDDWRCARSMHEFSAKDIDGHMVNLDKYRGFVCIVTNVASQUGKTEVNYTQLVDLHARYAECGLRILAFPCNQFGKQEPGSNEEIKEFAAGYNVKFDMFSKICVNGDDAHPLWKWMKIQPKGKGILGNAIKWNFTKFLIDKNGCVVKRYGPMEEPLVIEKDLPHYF
Sequence of Glutathione peroxidase 1 (Homo sapiens) (P07203 whole entry, looked up): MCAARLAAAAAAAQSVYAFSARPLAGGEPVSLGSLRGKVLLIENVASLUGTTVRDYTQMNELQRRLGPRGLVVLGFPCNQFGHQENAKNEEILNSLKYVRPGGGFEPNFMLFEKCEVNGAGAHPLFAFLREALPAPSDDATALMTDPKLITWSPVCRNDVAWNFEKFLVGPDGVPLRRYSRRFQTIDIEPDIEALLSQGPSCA

Structure (SMILES)	Potency [1]	Potency [2]	Potency [3]	Potency [4]	Z-AUC [5]	Z-AUC [5, 6]	Z-AUC ([5]; measured here: PEO4 Z-AUC)	Potency [5]
Cc1ccc(-n2nc(C(C)(C)C)cc2NC(=O)NCc2cc(F)ccc2Oc2ccc3c(cnn3CCO)c2)cc1	16.6 µM (active)	14.8 µM (active)	inactive	inactive	1.04 (inactive)	0.682	0.464	
Cc1ccc(Nc2cc(N[C@@H]3CCCC[C@@H]3N)nnc2C(N)=O)nc1C	1.05 µM (active)	0.934 µM (active)	inactive	inactive	-0.241 (inactive)	-0.11	0.345	
COc1ccc(S(=O)(=O)Nc2cc(-c3csc(C#N)c3)ccc2C)cc1	0.105 µM (active)	0.118 µM (active)	inactive	inactive	-0.571 (inactive)	-1.63	-1.47	
COc1ccc2c(c1)[C@]1(C[C@H]1c1ccc3c(/C=C/c4ccc(CN5C[C@@H](C)O[C@@H](C)C5)cc4)n[nH]c3c1)C(=O)N2	1.32 µM (active)	0.0295 µM (active)	inactive	inactive	0.356 (inactive)	-0.0342	-0.785	
CCNCCc1ccc(CN(CC)c2cc(OC)ccc2[C@@H]2CCc3cc(O)ccc3C2)cc1	6.61 µM (active)	7.42 µM (active)	inactive	inactive	-0.771 (inactive)	-0.865	-1.44	
CCNC(=O)Nc1ccc(-c2nc3c(c(N4CCOC[C@@H]4C)n2)CCN(C2COC2)C3)cc1	0.833 µM (active)	0.742 µM (active)	inactive	inactive	0.987 (inactive)	1.46	1.27	
CC[C@H](Nc1ncnc2nc[nH]c12)c1oc2ccccc2c(=O)c1-c1cccc(F)c1	1.32 µM (active)	1.48 µM (active)	inactive	inactive	0.58 (inactive)	0.184	0.542	
COc1ccc(/C=C\c2cc(OC)c(OC)c(OC)c2)cc1O	0.0105 µM (active)	0.0093 µM (active)	inactive	inactive		-1.52	-1.81	0.0078 µM (active)
Cc1ccc(Nc2nnc(Cc3ccncc3)c3ccccc23)cc1Br	14.8 µM (active)	13.2 µM (active)	inactive	inactive	0.372 (inactive)	0.414	-0.215	
C=CC(=O)Nc1cccc(Oc2nc(Nc3ccc(N4CCN(C)CC4)cc3)nc3ccsc23)c1	3.32 µM (active)	3.32 µM (active)	inactive	inactive	-0.291 (inactive)	-0.486	-0.146	
[2H]C([2H])([2H])C(O)([C@@H](C)/C=C/[C@@H](C)[C@H]1CC[C@H]2/C(=C/C=C3C[C@@H](O)C[C@H](O)C3)CCC[C@]12C)C([2H])([2H])[2H]	inactive	inactive	inactive	inactive	1.18 (inactive)	0.263	0.327	
CSc1ccc(C(=O)/C=C/c2cc(C)c(OC(C)(C)C(=O)O)c(C)c2)cc1	19.1 µM (active)	17.1 µM (active)	inactive		-0.442 (inactive)	0.00794	-0.391	
COc1ccc(-c2ccc3c(N4CCOC[C@@H]4C)nc(N4CCOC[C@@H]4C)nc3n2)cc1CO	0.059 µM (active)	0.0934 µM (active)	18.3 µM (active)	16.1 µM (active)	1.14 (inactive)	0.497	0.69	
CC[C@@H]1[C@H](F)C(=O)N[C@@H]1COc1nccc2cc(C(N)=O)c(OC)cc12	14.8 µM (active)	10.5 µM (active)	inactive	18 µM (active)	-0.948 (inactive)	-0.251	0.0982	
CCC(=O)NC[C@H](Cc1ccc(OCCc2nc(-c3ccccc3)oc2C)cc1)N/C(C)=C\C(=O)c1ccc(C(F)(F)F)cc1	inactive	inactive	inactive	inactive	0.763 (inactive)	0.398	0.423	
Nc1nc2cc(-c3ccc4ncc(C(=O)N5CCOCC5)n4c3)ccc2o1	8.33 µM (active)	9.34 µM (active)	inactive	inactive	1.25 (inactive)	0.336	0.353	
C[C@]1(C(=O)N(CCCC(=O)O)Cc2cccc(Cl)c2)CCN1C(=O)c1csc2ccccc12	inactive	inactive	inactive	inactive	0.897 (inactive)	0.571	0.835	
Cc1ncc(NC(=O)c2cccc(C(F)(F)F)c2)cc1-c1cnc(OC2CCOCC2)c(N2CCOCC2)c1	18.6 µM (active)	16.6 µM (active)	inactive	inactive	-1.52 (inactive)	-1.38	-1.33	

Structure (SMILES)	Potency [1]	Potency [2]	Potency [3]	Potency [4]	Z-AUC [5]	Z-AUC [5, 6]	Z-AUC ([5]; measured here: PEO4 Z-AUC)	Potency [5]
C/C=C/C/C=C/CCC(=O)[C@H]1O[C@H]1C(N)=O	11.8 µM (active)	13.2 µM (active)	inactive	inactive	-0.297 (inactive)	-0.147	-0.049	
N#Cc1ccc(Cn2cncc2CN2CCN(c3cccc(Cl)c3)C(=O)C2)cc1	4.68 µM (active)	2.63 µM (active)	inactive	inactive	-0.462 (inactive)	-0.168	-0.142	
[O-][n+]1cccc(-c2nc3c(Cl)cccc3cc2[C@@H](Nc2ncnc3cccnc23)C(F)(F)F)c1	0.263 µM (active)	0.468 µM (active)	inactive	inactive	-0.846 (inactive)	0.42	0.695	
Nc1ncccc1-c1nc2ccc(-c3ccccc3)nc2n1-c1ccc(C2(N)CCC2)cc1	0.118 µM (active)	0.186 µM (active)	23 µM (active)	22.7 µM (active)	-0.599 (inactive)	-0.0298	-0.137	
C=C1C(=O)OC2/C=C(/C)CC/C=C(/C)CCC12 (centres undefined)	11.8 µM (active)	8.33 µM (active)	inactive	inactive	1.69 (inactive)	1.29	1.11	
CC[C@H](C)[C@@H]([C@@H](CC(=O)N1CCC[C@H]1[C@H](OC)[C@@H](C)C(=O)N[C@@H](Cc1ccccc1)c1nccs1)OC)N(C)C(=O)[C@@H](NC(=O)[C@H](C(C)C)N(C)C)C(C)C	inactive	inactive	inactive	inactive		-3.14	-2.96	27.5 µM (active)
COc1cc(N2CCN(C)CC2)ccc1Nc1ncc2c(n1)N(C)c1ccccc1C(=O)N2	16.6 µM (active)	16.6 µM (active)	inactive	inactive	-0.466 (inactive)	-0.178	0.52	
CC(/C=C/[C@@H]1C[C@]1(C)c1ccc2c(c1)C(C)(C)CCC2(C)C)=C\C(=O)O	inactive	inactive	inactive		-0.0414 (inactive)	0.571	0.122	
Nc1cc(C(F)(F)F)c(-c2nc(N3CCOCC3)nc(N3CCOCC3)n2)cn1	0.742 µM (active)	0.525 µM (active)	inactive	inactive	-0.884 (inactive)	-0.21	-0.177	
Cc1cc(Nc2ncnc3ccc(NC4=NC(C)(C)CO4)cc23)ccc1Oc1ccn2ncnc2c1	18.6 µM (active)	16.6 µM (active)	inactive	inactive	-0.395 (inactive)	-0.0434	-0.29	
C/C(=C\c1csc(C)n1)[C@@H]1C[C@@H]2O[C@]2(C)CCC[C@H](C)[C@H](O)[C@@H](C)C(=O)C(C)(C)[C@@H](O)CC(=O)N1	0.934 µM (active)	0.742 µM (active)	inactive	inactive	-0.955 (inactive)	-1.61	-1.78	
O=C(Nc1ncc(SCCN2CCCC2)s1)[C@]1(c2ccc(S(=O)(=O)C3CC3)cc2)C[C@H]1C1CCCCC1	10.5 µM (active)	8.33 µM (active)	inactive	inactive	0.2 (inactive)	-0.0651	0.2	
CC1=C2C[C@H]3[C@@H](CC[C@@H]4C[C@H](NS(C)(=O)=O)CC[C@@]43C)[C@@H]2CC[C@@]2(C1)O[C@@H]1C[C@H](C)CN[C@H]1[C@H]2C	13.2 µM (active)	13.2 µM (active)	inactive	inactive	0.848 (inactive)	0.333	-0.208	
C=C1[C@H](OC(=O)/C=C(\C)CC)C[C@@H](C(C)C)[C@@H]2[C@H]([C@@H](C)OC(C)=O)C(=O)C[C@@H]12	inactive	inactive	inactive	inactive	1.28 (inactive)	0.917	1.09	
Cc1ccc(-c2nn(C(C)(C)CNC(=O)c3ccncc3)c3ncnc(N)c23)cc1	8.33 µM (active)	7.42 µM (active)	inactive	inactive	-0.525 (inactive)	-1.23	-1.14	
c1ccc2c(-c3cnn4cc(-c5ccc(OCCN6CCOCC6)cc5)cnc34)ccnc2c1	3.62 µM (active)	3.23 µM (active)	inactive	inactive	-1.41 (inactive)	-1.08	-0.99	
CC(C)(C)NC(=O)c1cncn1C1CCN(c2ccc(-c3nnc(C(F)(F)F)o3)cn2)CC1	2.63 µM (active)	2.35 µM (active)	inactive	inactive	-0.537 (inactive)	0.427	0.071	
CCN(C)S(=O)(=O)Nc1ccc(F)c(C(=O)c2c[nH]c3ncc(-c4cnc(C5CC5)nc4)cc23)c1F	8.33 µM (active)	7.42 µM (active)	inactive		0.933 (inactive)	0.554	0.574	
